Screening results deposited in PubChem BioAssay by National Center for Advancing Translational Sciences (NCATS).
DT40 TDP1 CPT: growth inhibition of DT40 Tdp1-/-;hTDP1 cells with camptothecin (screen for TDP1 inhibitors); Potency, µM (series often up to 46.2 µM), for the others: top-dose activity change, negative = growth inhibition, most hits filed as inhibitors; chicken DT40 Tdp1-/-;hTDP1 cells + 20 nM CPT, ATP luminescence, 48 h; actives 12% (n = 420,000); AID 686979; note: potency is the fitted concentration of half-maximal effect; % is set by controls: 0 for no effect and ±100 for the full control effect; nearly all actives have a fitted effect of over 55% in size
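Chicken DT40 Tdp1-/- cells stably complemented with human TDP1 were seeded at 400 cells/well in medium containing 20 nM camptothecin, exposed to pin-transferred compounds, and grown at 37 °C for at least 48 hr. Viability was read as ATP luminescence.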
IL1B secr inh: inhibitors of inflammasome signaling (IL-1 beta secretion); THP-1 LPS/ATP IL-1B secretion, AlphaLISA, 16 h; active compounds read low; activity change, % at 57.5 µM; actives 4.7% (n = 360,000); AID 743279; in the data active = activity change below about -50%; inconclusive = mostly about -30% to -49%; note: % is set by controls: 0 for no effect and ±100 for the full control effect
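THP-1 cells pretreated 1 hr with compounds (up to 57.5 uM final), then stimulated with LPS (250 ng/mL final) plus ATP (1.25 mM final); secreted IL-1B measured by AlphaLISA after 16 hr, decreased signal indicating inhibition.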
TDP1 cell noCPT: qHTS for Inhibitors of human tyrosyl-DNA phosphodiesterase 1 (TDP1): qHTS in cells in absence of CPT | DT40 Tdp1-/- hTDP1 cells, no CPT, ATP luminescence, 48 h | actives 15% (n = 420,000) | Potency, µM (series often up to 46.2 µM), without a hit: at the top dose activity change, negative = growth inhibition, actives largely listed as inhibitors; note: potency is the fitted concentration of half-maximal effect; % is set by controls: 0 for no effect and ±100 for the full control effect; nearly all actives have a fitted effect of over 55% in size
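DT40 Tdp1-/-;hTDP1 cells, no CPT (DMSO vehicle only), 400 cells/well; compounds pin-transferred; ≥48 hr, 37 °C; CellTiter-Glo 30 min RT dark, luminescence read.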
MCF10A rereplic: inducers of DNA re-replication in MCF 10A breast cells; MCF 10A DNA re-replication, Hoechst nuclear intensity, 48 h; Potency, µM (top dose mostly 46.1 µM), inactives show at the highest dose activity, positive = re-replication, usual class: activators; actives 2.9% (n = 350,000); AID 624296; note: potency is the fitted concentration of half-maximal effect; % of control where 0% means no effect; nearly all actives have a fitted effect of over 50% in size
Chronic BCR inh: inhibitors of chronic active B-cell receptor signaling. ABC-DLBCL IkBa-CBG/CBR reporter, luminescence ratio, 4 h. Potency, µM (doses to about 46.1 µM), for inactives: at the top dose activity change, negative = inhibition, actives largely listed as inhibitors. actives 0.05% (n = 340,000). AID 493014; active = well fitted inhibition curve with a large enough effect in the signal ratio, with a control signal flat, not every such curve was filed as active; inconclusive = small, poorly fitted or top-dose-only effect, or effect the other way, or a change in a side signal; the % refers to the signal ratio;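 note: potency is the fitted concentration of half-maximal effect; plate controls were basal doxycycline-induced cells for no effect and cells given 10 µM MG132 for full effect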
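Doxycycline induced both beetle luciferases in TMD8 lymphoma cells; IKK-driven degradation limits the IkappaBalpha-fused green signal, while red luminescence normalises for cell number and nonspecific effects. Compounds tested up to 46 uM, 4 hrs.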
SW480 rereplic: induces DNA re-replication in SW480 colon adenocarcinoma cells; Potency, µM (titrated, usually from 46.1 µM), inactives show at the top dose re-replication activation, usual class: activators; SW480 DNA re-replication, Hoechst DNA content imaging, 48 h; actives 1.8% (n = 340,000); note: potency is the fitted concentration of half-maximal effect; % of control where 0% means no effect; nearly all actives have a fitted effect of over 55% in size
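DNA re-replication was detected as more nuclei of elevated Hoechst intensity after 48 hr exposure to compound (23 nL pinned per well of 250 cells).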
* marks the source's active call; other numbers are inactive results; [ ] = another dose, or the depositor's remark. Hits are enriched below; roughly 19% of the tested compounds scored in any of these assays. Unless noted, calls come from the whole dose curve; as a rule, active = well fitted curve in the direction sought with a large enough effect; inconclusive = small, poorly fitted or top-dose-only effect, or another doubt; inactive = no such curve, though single readings can be large; an effect the other way counts as inactive or inconclusive.

`COC(=O)c1cc2oc3ccccc3c2n1Cc1nc(-c2cccc(Cl)c2)oc1C` gave DT40 TDP1 CPT -12% and TDP1 cell noCPT -4%.
`O=C(CC[C@H]1O[C@@H](n2ccc(=O)[nH]c2=O)[C@H](O)[C@@H]1O)N[C@H](Cc1ccccc1)C(=O)NCC1CCCO1` (some centres undefined) gave DT40 TDP1 CPT -6%, IL1B secr inh 0 and TDP1 cell noCPT 8%.
`O=C(O)c1cccc(Nc2nc(-c3ccc([N+](=O)[O-])cc3)nc3ccccc23)c1` gave DT40 TDP1 CPT -30%, IL1B secr inh 34, TDP1 cell noCPT 7%, MCF10A rereplic 10%, Chronic BCR inh inconclusive and SW480 rereplic -15%.
CCOc1ccccc1-c1cc(C(=O)N/N=C/c2ccc(O)c(OC)c2)c2ccccc2n1 was read as DT40 TDP1 CPT 1.5µM*, IL1B secr inh -6, TDP1 cell noCPT 0.58µM*, MCF10A rereplic inconclusive, Chronic BCR inh inconclusive and SW480 rereplic inconclusive.
Screening N#CC1(NC(=O)CN2C(=O)c3ccc([N+](=O)[O-])cc3C2=O)CCCCC1 returned DT40 TDP1 CPT -3%, IL1B secr inh 1, TDP1 cell noCPT -2%, MCF10A rereplic 1%, Chronic BCR inh -1% and SW480 rereplic -5%.
For Cc1cccc(C)c1NC(=O)C1CCCN1C(=O)Nc1cccc(F)c1 (centres undefined) the results were DT40 TDP1 CPT -12%, IL1B secr inh 14, TDP1 cell noCPT -3%, MCF10A rereplic -1%, Chronic BCR inh -3% and SW480 rereplic 1%.
`Cc1c(N2C(=O)CSC2c2ccco2)c(=O)n(-c2ccccc2)n1C` (centres undefined) gave DT40 TDP1 CPT 4%, IL1B secr inh 13, TDP1 cell noCPT 4%, MCF10A rereplic 0%, Chronic BCR inh -3% and SW480 rereplic -4%.
Screening Cc1cccc(Nc2nnc(SCC(=O)NC(=O)Nc3ccc4c(c3)OCCO4)s2)c1 returned DT40 TDP1 CPT inconclusive, IL1B secr inh 28, TDP1 cell noCPT inconclusive, MCF10A rereplic 23µM*, Chronic BCR inh inconclusive and SW480 rereplic inconclusive.
For O=c1[nH]cccc1-c1nc2ccccc2n1Cc1ccccc1F the results were DT40 TDP1 CPT 21µM*, IL1B secr inh 3, TDP1 cell noCPT 29µM*, MCF10A rereplic -7%, Chronic BCR inh 0% and SW480 rereplic -30%.
CCCCc1ccc(NC(=S)N2CCCC2)cc1 was read as DT40 TDP1 CPT 12µM*, IL1B secr inh -4, TDP1 cell noCPT 15µM*, MCF10A rereplic 4%, Chronic BCR inh inconclusive and SW480 rereplic -4%.
Screening CCOC(=O)Cc1ccc(NC(=O)n2ncc3cc(Cl)ccc32)cc1 returned DT40 TDP1 CPT -1% and TDP1 cell noCPT 6%.
Screening COc1ccc(NC(=O)Nc2nc3c(s2)CCCC3)cc1 returned DT40 TDP1 CPT inconclusive, IL1B secr inh -52*, TDP1 cell noCPT 23µM*, MCF10A rereplic 17%, Chronic BCR inh inconclusive and SW480 rereplic -1%.
Screening COc1ccnc(CS(=O)c2nc3cc(OC(F)F)ccc3[nH]2)c1OC (centres undefined) returned DT40 TDP1 CPT inconclusive and TDP1 cell noCPT -26%.
Screening C[C@H]1CN=C(Nc2ccccc2)N1CCC1CCCCC1 returned DT40 TDP1 CPT 18µM*, IL1B secr inh 0, TDP1 cell noCPT inconclusive, MCF10A rereplic 4%, Chronic BCR inh inconclusive and SW480 rereplic -3%.
For COc1cc(OC)c(-c2nc3cnccc3n2C)cc1OC the results were DT40 TDP1 CPT 6%, IL1B secr inh 0, TDP1 cell noCPT 0%, MCF10A rereplic 13%, Chronic BCR inh -4% and SW480 rereplic -6%.
`CC(=O)N1CCN(S(=O)(=O)c2cccc(C(=O)N(Cc3ccccc3)c3cccc(C)c3)c2)CC1` gave DT40 TDP1 CPT inconclusive, IL1B secr inh -1, TDP1 cell noCPT inconclusive, MCF10A rereplic -3%, Chronic BCR inh 8% and SW480 rereplic -2%.
O=C(c1ccco1)N(Cc1ccco1)c1ccc(O)cc1 was read as DT40 TDP1 CPT -20%, IL1B secr inh -106*, TDP1 cell noCPT inconclusive, MCF10A rereplic 2%, Chronic BCR inh -8% and SW480 rereplic -4%.
Screening CC1=CS(=O)(=O)CC1Sc1nc2ccccc2[nH]1 (centres undefined) returned DT40 TDP1 CPT 12%, IL1B secr inh -2, TDP1 cell noCPT 5%, MCF10A rereplic 1%, Chronic BCR inh inconclusive and SW480 rereplic -3%.
COc1cccc(/C=N/NC(=O)CCc2c(C)n[nH]c2C)c1O was read as DT40 TDP1 CPT inconclusive, IL1B secr inh 68, TDP1 cell noCPT inconclusive, MCF10A rereplic 11%, Chronic BCR inh 7% and SW480 rereplic inconclusive.
CC1CCN(C(=O)C2CCCCN2S(=O)(=O)c2cccc([N+](=O)[O-])c2)CC1 (centres undefined) was read as DT40 TDP1 CPT inconclusive, IL1B secr inh 34, TDP1 cell noCPT inconclusive, MCF10A rereplic -1%, Chronic BCR inh 1% and SW480 rereplic 2%.
C[C@@H](Nc1nc(Cl)nc2nc[nH]c12)c1ccccc1 was read as DT40 TDP1 CPT 20µM* and TDP1 cell noCPT 16µM*.
For O=C(c1ccc2ccccc2c1)C1CCCN(S(=O)(=O)c2cccnc2)C1 (centres undefined) the results were DT40 TDP1 CPT 23µM*, IL1B secr inh inconclusive, TDP1 cell noCPT 21µM*, MCF10A rereplic 16%, Chronic BCR inh inconclusive and SW480 rereplic 4%.
COC(=O)c1ccc(NC(C)C(=O)OC)c([N+](=O)[O-])c1 (centres undefined) was read as DT40 TDP1 CPT 1%, IL1B secr inh -4, TDP1 cell noCPT 4%, MCF10A rereplic 18%, Chronic BCR inh -2% and SW480 rereplic 0%.
`Cc1cccc(C(=O)N2CCc3cc(CNS(=O)(=O)c4cccs4)ccc32)c1` gave DT40 TDP1 CPT 23µM* and TDP1 cell noCPT 21µM*.
For CCCSc1nsc(NC(=O)Nc2ccc(F)cc2F)n1 the results were DT40 TDP1 CPT 5.2µM*, IL1B secr inh -28, TDP1 cell noCPT 4.1µM*, MCF10A rereplic 25%, Chronic BCR inh inconclusive and SW480 rereplic -10%.
